The text below walks through data of PubChem BioAssay AID743152 (Broad Institute, 2013).

Activity calls are given as the source filed them.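 Rule for the calls: active = compounds that cut cell ATP glow, with a fitted half-effect dose at or under their top tested dose; inconclusive = flat partial loss of 30 to 70 percent, or poor fit; inactive = the rest.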

The nature of the assay: viability loss in A549 lung cancer cells – cell-based, CellTiter-Glo luminescence, dry powder, set 2, cytotoxicity control, dose response (AID 743152). As to conditions: CellTiter-Glo ATP luminescence, 72 h; series mostly up to 26 µM; activity, negative = cytotoxicity: at the top concentration.
On to `C[C@@H]1CC(=O)NN=C1c1ccc(-c2cncnc2)cc1`, for which the “activity, negative = cytotoxicity” value is 1.75% (inactive).
For the compound `COc1cc2c(cc1OC)-c1cc(=Nc3c(C)cc(C)cc3C)n(C)c(=O)n1CC2`, the “activity, negative = cytotoxicity” value is 12.6% (inactive).
Next, `C[C@@H]1CC(=O)NN=C1c1ccc(N2CCOCC2)c(F)c1`: 10.5% (inactive).
Turning to `CCN(CC)c1ccc(C2=NNC(=O)CC2C)cc1[N+](=O)[O-]` (stereo not drawn), the “activity, negative = cytotoxicity” value was 10.5% (inactive).
Next, `O=C1CN2Cc3c(ccc(Cl)c3Cl)N=C2N1`: 12.6% (inactive); `C[C@@H]1CC(=O)NN=C1c1ccc(Cl)cc1`: -0.617% (inactive); `C[C@H]1CC(=O)NN=C1c1ccc(N2CCOCC2)c(F)c1`: 1.72% (inactive).
On to `C[C@@H]1CC(=O)NN=C1c1ccc(N2CCOCC2)cc1`, for which the “activity, negative = cytotoxicity” value is -5.32% (inactive).
Turning to `CC(=O)Nc1ccc(C2=NNC(=O)C[C@H]2C)cc1[N+](=O)[O-]`, the “activity, negative = cytotoxicity” value was 4.47% (inactive).
As to `C[C@@H]1CC(=O)NN=C1c1ccc(F)c(F)c1`, the “activity, negative = cytotoxicity” value is -0.368% (inactive).
As for `CCN1N=C(c2ccc(N(CC)CC)cc2)[C@H](C)CC1=O`, the “activity, negative = cytotoxicity” value was -8.64% (inactive).
In the case of `Cn1c(NC(=O)c2ccccc2)nc2ccccc21`, the “activity, negative = cytotoxicity” value is -8.4% (inactive).
Under `C[C@@H]1CC(=O)NN=C1c1ccc(C2CCCCC2)cc1` stands 4.9% (inactive).
